# Experiments:
# Assay in all cases: thermal shift delta Tm vs DMSO control; higher = stronger stabilization (binding)
# Settings in all cases: 12.5 µM; protein concentration 2 µM
# LOC_OS02G45750-cb003 = tested on: LOC_OS02G45750-cb003
# In short: (§1)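 Thermal shift values come from differential scanning fluorimetry on purified rice kinase domains made in E. coli, with melting temperatures obtained from Boltzmann fits. Samples of 19.5 μl held 2 μM kinase, 100 mM potassium phosphate pH 7.5, 150 mM NaCl, 10% glycerol, 5 × SYPRO Orange and compound in DMSO, and were heated from 25°C to 95°C at 0.05°C/s. Each shift is a triplicate mean relative to the DMSO-only protein sample.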
# LOC_OS02G54510-cb004 = tested on: LOC_OS02G54510-cb004
# In short: as §1
# LOC_OS03G04050-cb001 = tested on: LOC_OS03G04050-cb001
# In short: as §1
# LOC_OS03G12390-cb001 = tested on: LOC_OS03G12390-cb001
# In short: as §1
# LOC_OS03G27990-cb004 = tested on: LOC_OS03G27990-cb004
# In short: as §1
# LOC_OS03G50450-cb001 = tested on: LOC_OS03G50450-cb001
# In short: as §1
# LOC_OS03G50810-cb003 = tested on: LOC_OS03G50810-cb003
# In short: as §1
# LOC_OS04G35114-cb001 = tested on: LOC_OS04G35114-cb001
# In short: as §1
# LOC_OS04G38480-cb003 = tested on: T1, LOC_OS04G38480-cb003
# T1 sequence (whole entry): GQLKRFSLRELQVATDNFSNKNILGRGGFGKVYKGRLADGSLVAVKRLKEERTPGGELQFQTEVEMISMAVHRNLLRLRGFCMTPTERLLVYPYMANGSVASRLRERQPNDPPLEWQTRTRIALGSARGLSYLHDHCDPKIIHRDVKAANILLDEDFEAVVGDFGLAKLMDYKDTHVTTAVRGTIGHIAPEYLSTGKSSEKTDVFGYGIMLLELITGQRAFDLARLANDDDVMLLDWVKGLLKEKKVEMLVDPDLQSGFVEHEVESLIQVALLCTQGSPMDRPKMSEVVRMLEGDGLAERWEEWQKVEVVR
# In short: as §1
# LOC_OS04G41100-cb001 = tested on: T2, LOC_OS04G41100-cb001
# T2 sequence (whole entry): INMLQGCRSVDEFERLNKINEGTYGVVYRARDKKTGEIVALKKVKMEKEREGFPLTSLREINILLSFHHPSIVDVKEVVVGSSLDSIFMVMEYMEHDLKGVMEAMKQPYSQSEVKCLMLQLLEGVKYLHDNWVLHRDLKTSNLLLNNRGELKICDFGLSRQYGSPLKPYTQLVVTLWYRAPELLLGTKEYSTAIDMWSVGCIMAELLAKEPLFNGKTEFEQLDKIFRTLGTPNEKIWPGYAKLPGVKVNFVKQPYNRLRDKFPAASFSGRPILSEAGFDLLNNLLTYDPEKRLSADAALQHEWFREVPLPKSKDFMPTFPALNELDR
# In short: as §1
# LOC_OS04G57630-cb004 = tested on: LOC_OS04G57630-cb004
# In short: as §1
# LOC_OS05G07850-cb002 = tested on: LOC_OS05G07850-cb002
# In short: as §1
# LOC_OS05G16824-cb004 = tested on: LOC_OS05G16824-cb004
# In short: as §1
# LOC_OS05G28520-cb001 = tested on: LOC_OS05G28520-cb001
# In short: as §1
# LOC_OS05G30820-cb001 = tested on: LOC_OS05G30820-cb001
# In short: as §1
# LOC_OS05G43570-cb004 = tested on: LOC_OS05G43570-cb004
# In short: as §1
# LOC_OS06G16330-cb003 = tested on: LOC_OS06G16330-cb003
# Chain of LOC_OS06G16330-cb003 (as listed by the source): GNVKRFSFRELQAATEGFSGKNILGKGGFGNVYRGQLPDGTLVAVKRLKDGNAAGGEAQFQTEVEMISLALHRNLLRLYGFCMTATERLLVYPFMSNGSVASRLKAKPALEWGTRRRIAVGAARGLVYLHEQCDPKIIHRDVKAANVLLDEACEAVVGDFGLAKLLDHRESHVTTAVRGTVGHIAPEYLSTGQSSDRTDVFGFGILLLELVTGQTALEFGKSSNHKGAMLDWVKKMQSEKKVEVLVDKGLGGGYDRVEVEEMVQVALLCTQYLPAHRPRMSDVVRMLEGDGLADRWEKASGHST
# In short: as §1
# LOC_OS06G22820-cb001 = tested on: T3, LOC_OS06G22820-cb001
# T3 sequence (whole entry): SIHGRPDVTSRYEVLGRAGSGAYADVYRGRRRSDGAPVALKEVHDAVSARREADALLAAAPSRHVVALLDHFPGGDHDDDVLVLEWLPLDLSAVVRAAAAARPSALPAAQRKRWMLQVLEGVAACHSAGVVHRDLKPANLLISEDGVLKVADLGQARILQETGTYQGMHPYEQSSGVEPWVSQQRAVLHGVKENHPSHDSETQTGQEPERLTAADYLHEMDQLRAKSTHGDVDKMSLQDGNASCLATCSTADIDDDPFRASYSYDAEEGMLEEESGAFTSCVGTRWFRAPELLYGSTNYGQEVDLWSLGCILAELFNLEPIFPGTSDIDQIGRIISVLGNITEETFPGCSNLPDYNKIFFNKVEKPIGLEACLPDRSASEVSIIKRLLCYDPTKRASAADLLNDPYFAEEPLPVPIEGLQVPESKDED
# In short: as §1
# LOC_OS07G06570-cb004 = tested on: LOC_OS07G06570-cb004
# In short: as §1
# LOC_OS07G07230-cb001 = tested on: LOC_OS07G07230-cb001
# In short: as §1
# 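Note: purified Escherichia coli-expressed rice kinase domain construct.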
SMILES,thermal shift delta Tm (LOC_OS02G45750-cb003) [°C],thermal shift delta Tm (LOC_OS02G54510-cb004) [°C],thermal shift delta Tm (LOC_OS03G04050-cb001) [°C],thermal shift delta Tm (LOC_OS03G12390-cb001) [°C],thermal shift delta Tm (LOC_OS03G27990-cb004) [°C],thermal shift delta Tm (LOC_OS03G50450-cb001) [°C],thermal shift delta Tm (LOC_OS03G50810-cb003) [°C],thermal shift delta Tm (LOC_OS04G35114-cb001) [°C],thermal shift delta Tm (LOC_OS04G38480-cb003) [°C],thermal shift delta Tm (LOC_OS04G41100-cb001) [°C],thermal shift delta Tm (LOC_OS04G57630-cb004) [°C],thermal shift delta Tm (LOC_OS05G07850-cb002) [°C],thermal shift delta Tm (LOC_OS05G16824-cb004) [°C],thermal shift delta Tm (LOC_OS05G28520-cb001) [°C],thermal shift delta Tm (LOC_OS05G30820-cb001) [°C],thermal shift delta Tm (LOC_OS05G43570-cb004) [°C],thermal shift delta Tm (LOC_OS06G16330-cb003) [°C],thermal shift delta Tm (LOC_OS06G22820-cb001) [°C],thermal shift delta Tm (LOC_OS07G06570-cb004) [°C],thermal shift delta Tm (LOC_OS07G07230-cb001) [°C]
OCCn1cc(-c2ccc3c(c2)CC/C3=N\O)c(-c2ccncc2)n1,0.34,0.15,0.48,0.53,0,0.31,0.5,0.11,0.49,0.67,0.24,2.18,0.35,1.1,0.48,0.5,0.46,0.85,0.92,0.21
COc1cc(Nc2c(C#N)cnc3cc(OCCCN4CCN(C)CC4)c(OC)cc23)c(Cl)cc1Cl [Bosutinib (SKI-606)],0.12,0.16,0.26,0.07,0.12,-0.11,-0.09,0.86,1.14,0.53,-0.3,0.13,-0.71,0.48,0.5,0.48,-0.26,0.74,0.61,0.26
N#Cc1cnc(Nc2cc(NC[C@H]3CNCCO3)c(C(F)(F)F)cn2)cn1,3.09,0.4,0.6,0.36,0.89,0.52,1.11,1.35,1.02,0.96,0.23,4.22,4.42,0.04,0.75,0.11,2.23,0.3,1.08,0.52
Cc1nc(Nc2cnn(C3CCNCC3)c2)nc2c1N(C)C(=O)c1cc3ccccc3cc1N2C,2.86,-0.12,0.18,1.89,0.13,0.69,0.96,1.48,1.64,0.38,0.88,6.28,3.82,0.38,0.47,0.33,1.66,0.22,0.49,0.2
NC(=O)Nc1cc(-c2cccc(F)c2)sc1C(=O)N[C@H]1CCCNC1,1.81,1.91,0.72,2.87,3.23,3.98,4.12,2.52,2.65,0.96,3.39,11.9,10.8,0.35,1.33,1.05,9.93,0.87,1.07,-0.31
O=C(NOC[C@H](O)CO)c1ccc(F)c(F)c1Nc1ccc(I)cc1F,0.77,0.16,0.43,0.47,0.21,0.26,0.28,-0.05,0.76,0.78,-0.16,-0.38,0.88,0.62,0.37,1.5,0.23,1.03,1.11,0.26
"COc1cc(F)c(F)c(Nc2ccc(I)cc2F)c1NS(=O)(=O)C1(C[C@H](O)CO)CC1 [Refametinib (RDEA119, Bay 86-9766)]",0.64,0.25,0.61,0.09,0.41,0.71,0.41,0.19,0.79,0.72,0.29,0.16,-0.08,1.02,0.34,0.4,0.11,1.27,0.72,0.01
CNc1nc(Nc2cnn([C@H]3CCN(C4COC4)C[C@@H]3F)c2Cl)ncc1C(F)(F)F,10.5,0.35,0.37,9.14,2.39,5.54,4.12,4.01,3.09,0.6,1.85,10.8,5.54,0.59,0.51,0.4,5.64,0.65,0.89,0.28
C#Cc1cccc(Nc2ncnc3cc(OCCOC)c(OCCOC)cc23)c1 [Erlotinib],4.13,0.7,0.03,2.11,0.02,-0.06,1.07,6.16,1.65,-0.05,0.41,8.18,-4.3,0.22,0.36,-0.04,3.38,0.08,0.67,-0.73
Cc1ncc(-c2ccnc(Nc3ccc(S(C)(=O)=O)cc3)n2)n1C(C)C,4.52,0.65,0.19,3.93,0.85,0.58,1.7,1.83,2.87,4.97,1.43,11.2,6.1,0.35,1.14,0.74,5.53,1.02,0.69,0.17
CCN(CC)CCNC(=O)c1c(C)[nH]c(/C=C2\C(=O)Nc3ccc(F)cc32)c1C [Sunitinib],0,0.62,0.04,7.93,7.62,3.43,7.56,11,3.55,0.46,4.01,8.4,12.1,2.16,0.86,0.55,8.31,0.22,0.72,0.24
Fc1ccc2[nH]ccc2c1-c1nc(N2CCOCC2)c2sc(CN3CCN(CC4CC4)CC3)cc2n1,0,-0.03,0.21,0.01,0,-0.17,1.38,0.63,0.91,0.18,-0.15,2.07,-1.52,0.19,0.44,0.12,-0.11,0.53,0.96,0.95
CCC(=O)Nc1cccc(Oc2nc(Nc3ccc(N4CCN(C)CC4)cc3OC)ncc2Cl)c1,1.13,-0.03,0.41,2.35,0.56,0.69,1.06,0.8,1.83,0.39,0.17,5.91,-0.12,0.72,0.41,0.44,0.62,0.4,0.81,0.4

# Source: the supplement of paper PMC9694430
